MPTP block: mitochondrial permeability transition pore inhibitors, primary screen, biochemical, isolated mouse mitochondria, absorbance. Ca2+ swelling absorbance, 30 min. 360,000 tested, 1.4% active. inhibition, % at 10 µM;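 active = inhibition of 50% or more, scaled per plate between neutral and stimulator controls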;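 also: 0% = DMSO wells given calcium and 100% = 1 mM EGTA wells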
SKKanGAS inh: S. pyogenes SKKanGAS growth inhibitors in kanamycin, primary screen, streptokinase expression inhibitor project, SKKanGAS strain, BacTiter-Glo luminescence. 300,000 tested, 1.3% active. inhibition, % at 7.5 µM. 6 h. AID 1662, 2009;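 active = mean replicate score, as percent of positive control median, at least 50; inconclusive = mean below 50 but one replicate at or above 50; inactive = mean and every replicate below 50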;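 also: strain carries kanamycin resistance gene driven by streptokinase promoter and grows in 40 µg/ml kanamycin; loss of luminescence reflects streptokinase promoter inhibition or plain growth inhibition; 0% = median of DMSO wells and 100% = positive control at its reference dose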
Mdm2-MdmX inh: inhibitors of human Mdm2-MdmX association, primary screen, cell-based, luminescence, split luciferase, SaOS-2, uHTS; Protein Mdm4 (Homo sapiens) + E3 ubiquitin-protein ligase Mdm2 (Homo sapiens), …; SaOS-2 split-luciferase Mdm2/MdmX complementation; inhibition, % at 8 µM; 330,000 tested, 3% active; AID 485346, 2010;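 active = inhibition of at least 50% at 8 µM in the primary screen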
Target sequence (O15151 whole entry, looked up): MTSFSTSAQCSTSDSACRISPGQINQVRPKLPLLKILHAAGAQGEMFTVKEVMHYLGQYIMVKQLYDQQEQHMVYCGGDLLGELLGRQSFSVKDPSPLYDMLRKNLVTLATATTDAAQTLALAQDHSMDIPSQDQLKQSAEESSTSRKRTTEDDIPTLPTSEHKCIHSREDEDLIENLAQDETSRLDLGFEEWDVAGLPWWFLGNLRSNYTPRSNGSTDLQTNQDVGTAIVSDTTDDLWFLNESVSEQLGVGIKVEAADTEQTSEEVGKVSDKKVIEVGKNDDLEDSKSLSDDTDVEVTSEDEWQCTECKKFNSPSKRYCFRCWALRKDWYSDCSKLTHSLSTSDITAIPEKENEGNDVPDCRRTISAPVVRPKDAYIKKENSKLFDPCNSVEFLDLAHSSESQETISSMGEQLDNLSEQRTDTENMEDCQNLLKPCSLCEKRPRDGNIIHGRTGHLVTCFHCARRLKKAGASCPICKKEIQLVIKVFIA
Target sequence (Q00987 whole entry, looked up): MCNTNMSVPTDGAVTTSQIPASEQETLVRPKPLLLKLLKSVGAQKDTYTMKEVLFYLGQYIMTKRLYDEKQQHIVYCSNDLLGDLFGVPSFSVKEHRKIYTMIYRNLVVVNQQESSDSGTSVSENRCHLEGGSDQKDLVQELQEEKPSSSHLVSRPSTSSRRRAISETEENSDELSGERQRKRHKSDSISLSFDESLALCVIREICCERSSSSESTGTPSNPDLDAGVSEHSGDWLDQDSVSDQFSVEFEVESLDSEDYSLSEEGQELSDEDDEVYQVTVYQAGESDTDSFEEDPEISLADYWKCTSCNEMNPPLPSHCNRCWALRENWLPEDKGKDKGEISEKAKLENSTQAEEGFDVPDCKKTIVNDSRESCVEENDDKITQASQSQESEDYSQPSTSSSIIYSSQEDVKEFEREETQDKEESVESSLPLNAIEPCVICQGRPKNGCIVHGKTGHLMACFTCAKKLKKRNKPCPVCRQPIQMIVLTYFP
Beta apoptosis: inhibitors of cytokine-induced beta cell apoptosis, primary screen, luminescence; INS-1E cytokine-induced death, ATP luminescence, 48 h; percent of positive-control rescue, neutral wells zero; protection from apoptosis, % (no concentration beside the values); 300,000 tested, 0.8% active;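 active = Every replicate reaches about 75%, or at least half do and their mean reaches it too, limit read from the data; inconclusive = At least half of replicates reach the limit but their mean does not; inactive = Under half of replicates reach the limit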;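 also: 0% = cytokine-treated negative control wells and 100% = positive control rescue; higher means more ATP so stronger rescue from cytokine killing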
Calb FLC: C. albicans growth inhibition with fluconazole, primary screen, CaCi-2 strain, Alamar Blue fluorescence; C. albicans CaCi-2 (fluconazole-resistant clinical isolate) + fluconazole, 48 h; growth inhibition, % (concentration not given with the values); 300,000 tested, 0.57% active;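 active = growth inhibition above about 58% in most replicates, limit read from the data, passing the limit was not always enough; inconclusive = exactly half the replicates above a set limit; inactive = most replicates below a set limit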;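 also: all wells also contain fluconazole at 8 µg/ml as a sub-toxic cotreatment; 0% = median of DMSO wells and 100% = median of geldanamycin control wells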
CSC inhib: cancer stem cell viability inhibitors, primary screen, luminescence; cancer stem cell-like cells viability; inhibition, % at 7.5 µM; 300,000 tested, 1.1% active; in the data active = inhibition above about 75%; inconclusive = no clear call, values can overlap the other calls; tested in HMLE shEcad cells
Starred values were filed as active, the others as inactive; ? = inconclusive; . = no result shown. An excerpt weighted towards active compounds, which were near 5.4% of everything screened.

SMILES | MPTP block | SKKanGAS inh | Mdm2-MdmX inh | Beta apoptosis | Calb FLC | CSC inhib
CC(C)(C)c1ccc(C(=O)CC(Sc2ccc(Cl)cc2)C(=O)O)cc1 (configuration not stated) | -1.9 | 1.2 | 7.0 | -23.6 | 0.3 | 79.5*
O=C(N/N=C/c1ccccc1O)c1ccc2c(c1)OCO2 | -0.3 | 104.7* | 13.3 | 95.4* | 13.6 | 29.6
COc1cccc(C(=O)Nc2cccc(-c3nnc(-c4ccccc4)o3)c2)c1 | 12.5 | ? | 42.3 | 3.2 | 8.9 | 26.2
C/C(=N\Nc1cccc(C(=O)O)c1)c1ccc(Cl)s1 | -0.2 | -6.7 | -8.3 | 0.7 | 78.0* | -10.0
Cc1cnc(C(=O)OCC(=O)c2ccc(Br)s2)cn1 | -0.7 | -1.8 | -3.2 | -6.6 | -5.9 | -9.9
Fc1cccc(F)c1-c1nc(-c2ccncc2)no1 | 0.1 | 4.7 | -11.9 | 2.6 | -13.4 | -10.4
COc1ccc(-c2sc3ccc(OC)cc3c2-c2ccc(O)cc2)cc1 | 1.4 | . | 26.6 | 12.5 | . | .
CC(C)c1ccc(N(CC(=O)Nc2ccc(S(=O)(=O)N3CCOCC3)cc2)S(C)(=O)=O)cc1 | 2.6 | -1.5 | 2.4 | 8.0 | 17.1 | 5.0
Cc1ccc(N=Nc2ccc(O)c(P(=O)(c3ccccc3)c3ccccc3)c2)cc1 | 23.0 | 49.7* | 10.1 | -0.4 | -1.8 | 14.3
CCCCCCCN1C(Nc2ccccc2)=NC[C@@H]1Cc1ccccc1 | 10.7 | 0.1 | 45.0 | 25.4 | 83.7* | 29.9
CN(C)c1ccc(C=c2c3cc([N+](=O)[O-])ccc3n3c2cc(-c2ccccc2)[n+]3C)cc1 | 28.5 | . | . | . | . | .
CN(C)CCCNc1ncnc2scc(-c3ccccc3)c12 | 9.8 | -6.0 | 31.1 | -16.8 | -11.6 | -10.0
CCCCCCc1cc2cc(-c3nnc(-c4cc(OC)c(OC)c(OC)c4)o3)c(=O)oc2cc1O | . | 35.6 | 10.4 | 4.8 | -8.2 | 76.7*
Cn1nc(CC(=O)Nc2ccc3c(c2)OCCO3)c2ccccc2c1=O | 33.4 | -0.6 | 30.7 | 75.4* | -6.6 | 1.2
Cc1ccccc1OCCC(=O)N1CCN(S(=O)(=O)c2ccc(Cl)cc2)CC1 | -3.0 | -1.9 | 32.5 | 0.6 | 7.0 | -12.9
O=C(C1=C(O)C(=O)N(CC2CCCO2)C1c1cccc(O)c1)c1ccco1 (configuration not stated) | 0.0 | 0.8 | -1.6 | 1.1 | 5.2 | .
O=c1c2c([N+](=O)[O-])cc([N+](=O)[O-])cc2sn1Cc1ccccc1 | 4.5 | 85.4* | 9.6 | 20.6 | 12.2 | 41.1
COc1ccc(/C=C2\SC(=Nc3ccccc3)NC2=O)cc1 | . | 5.8 | 3.9 | -1.1 | 2.4 | -4.1
Cc1ccc2nc(N/N=C/c3ccccc3F)nc(-c3ccccc3)c2c1 | 18.4 | 106.4* | 21.4 | 15.8 | -1.4 | 2.2
Cc1ccc2[nH]c3nc(N/N=C/c4cccc(O)c4)nnc3c2c1 | 0.3 | 2.7 | 20.1 | -3.1 | 4.3 | 80.8*
CSc1cnn(Cc2ccccc2)c(=O)c1SCc1ccccc1 | -1.2 | 67.6* | . | 5.6 | 18.1 | 23.0
CC(=O)c1cc2ccc(O)cc2oc1=O | 0.9 | 8.8 | -4.2 | -1.4 | 1.3 | 14.1
COc1ccc(-c2nnc(NC(=O)c3ccc([N+](=O)[O-])o3)o2)c(OC)c1 | 0.2 | 14.4 | 11.4 | -1.1 | -8.8 | 51.5
COC(=O)c1cn(CC(=O)NC2CCCCC2)c2ccccc12 | 0.2 | 5.6 | 16.0 | 2.9 | 100.0* | -5.5
COc1ccccc1Cn1c(C)nc2ccccc21 | 17.2 | 45.1 | 9.4 | 4.3 | -1.9 | -13.1
SMILES | MPTP block | SKKanGAS inh | Mdm2-MdmX inh | Beta apoptosis | Calb FLC | CSC inhib
CC(=O)NC(=S)NNC(=O)CCc1ccccc1 | -3.0 | 3.2 | -2.7 | -0.9 | -15.4 | 3.1
Cc1nc2nc(-c3cccs3)[nH]c2cc1Br | 3.5 | 18.4 | -79.3 | 8.2 | -10.3 | 11.8
COc1ccccc1CC1CC(=O)N(c2ccccc2)C1=O (configuration not stated) | -0.8 | -4.3 | 12.5 | -3.2 | 0.1 | -3.5
O=C1CC(N(CCc2ccccc2)C(=S)Nc2cc(Cl)ccc2Cl)C(=O)N1c1c(Cl)cccc1Cl (configuration not stated) | -2.7 | 29.4 | 31.5 | 29.9 | 1.3 | 106.7*
COc1cc(OC)cc(C(=O)Nc2nnc(NC(=S)Nc3ccccc3)s2)c1 | 0.5 | 51.8* | 30.6 | 10.1 | 8.3 | 25.3
O=C1C(NS(=O)(=O)c2cccs2)=C(N2CCN(c3cccc(C(F)(F)F)c3)CC2)C(=O)c2ccccc21 | 1.7 | 54.5* | -13.4 | 2.3 | 20.2 | 36.5
COc1ccc2oc(C(=O)Nc3nc4ccccc4[nH]3)c(C)c2c1 | 1.1 | 78.0* | -174.2 | 28.3 | 11.6 | 27.4
COc1ccccc1NC(=O)CSc1nnc(C2CCCCC2)n1-c1ccccc1 | 1.2 | -1.4 | 30.9 | -5.8 | -3.4 | 82.0*
Cc1cc(=O)c(C(=O)O)cn1Nc1ccc(Cl)cc1 | -3.5 | 65.1* | -15.7 | -1.5 | 5.9 | -5.0
COc1ccccc1NS(=O)(=O)c1cc(C(=O)NCCCN2CCCC2=O)ccc1C | 0.5 | . | . | . | . | .
Clc1ccc(COn2c(-c3ccc(Cl)cc3)nc3ccccc32)cc1 | 3.7 | 52.5* | 21.2 | 9.9 | 6.1 | 41.8
Cc1cc(C(=O)NNC(=O)Nc2ccc(Cl)cc2)no1 | 1.2 | -1.0 | 1.3 | 2.6 | 4.0 | 1.3
C[C@H](NC(=O)c1nc[nH]c1C(=O)NC(c1ccccc1)c1ccccc1)C(=O)OC(C)(C)C | 0.6 | 42.7 | 28.9 | -9.5 | 15.7 | 32.6
Nc1ccc(Sc2ccc([N+](=O)[O-])cc2)cc1 | 7.5 | -2.7 | 17.2 | -2.9 | 93.3* | 6.3
Cc1cccc(NC(=O)NCCc2ccc(Cl)cc2)c1 | 5.9 | 0.8 | -4.6 | -10.8 | -6.1 | -8.0
O=C(CSc1nc2ccccc2c(=O)n1Cc1ccccc1)Nc1ccc(Br)cc1C(=O)O | 6.2 | 52.1* | 14.3 | -9.1 | 32.8 | 65.1
Cc1ccc(NS(=O)(=O)c2ccc(-c3ccc(=O)[nH]n3)o2)cc1N(C)C | -1.7 | -7.1 | 15.3 | -6.7 | 3.7 | 3.8
CC(=O)NC(CCS(C)(=O)=O)C(=O)Nc1cc(Cl)ccc1Cl (configuration not stated) | -2.2 | 0.9 | -2.6 | 0.1 | -4.3 | -12.7
Cc1cc(-c2n[nH]c(=S)n2/N=C/c2ccc(Br)s2)n[nH]1 | -0.2 | 8.9 | 0.3 | -6.7 | 18.1 | 7.6
CCC(=O)NC(c1cccs1)c1cc(Cl)c2ccccc2c1O (configuration not stated) | 4.6 | . | 12.4 | -13.8 | . | 7.7
NC(=O)c1ccc(NC(=O)CN2CCN(c3ccccc3)CC2)cc1 | 0.6 | -0.8 | -1.7 | -4.1 | 0.4 | -10.6
CC1=CC(C)(C)N(C(=O)CSc2nnc(-c3ccc(C)cc3)o2)c2ccc(C)cc21 | 0.5 | 13.0 | 39.6 | 82.1* | -5.4 | .
O=C(Nc1ccc(NC(=S)NC(=O)c2ccccc2Cl)cc1)c1cccc(Cl)c1 | -0.7 | 28.5 | 17.1 | -1.1 | ? | 79.4*
Cc1nc2c3ccccc3nc(NNC(=O)CCC(=O)NC(C)C)n2n1 | 5.9 | 3.3 | -13.2 | -4.5 | 9.8 | -3.6
O=C(NCc1ccccn1)c1ccc(OC2CCN(Cc3ccccc3)CC2)cc1 | 0.5 | -1.9 | 25.0 | 0.2 | -3.3 | -4.5
CNc1ccc(N=Nc2cccc3ncccc23)cc1 | 3.6 | . | . | . | . | .

High-throughput results from PubChem BioAssay.
